Source: PubChem
An excerpt weighted towards active compounds, which were near 12% of everything screened.
L3MBTL1 block: qHTS Assay for the Inhibitors of L3MBTL1 | AID 485360, 2010 | Lethal(3)malignant brain tumor-like protein 1 (Homo sapiens), Q9Y468 | AlphaScreen L3MBTL1–H3K9me1 peptide binding | Potency, µM (highest dose often 57.1 µM), without a hit: at the highest dose activity, negative = inhibition, actives largely listed as inhibitors | actives 0.66% (n = 230,000); also: % is scaled to controls: 0 for no effect and ±100 for the full control effect; nearly all actives have a fitted effect of over 60% in size
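L3MBTL1 (50 nM) pre-complexed 30 min with biotinylated H3(1-15)K9me1 peptide (75 nM), then compounds added for 30 min at room temperature; AlphaScreen streptavidin donor/nickel chelate acceptor beads (10 ug/mL final) read after 30 min dark incubation.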
JMJD2A Tudor: qHTS Assay for Inhibitors of JMJD2A-Tudor Domain. Potency, µM (highest dose often 114 µM), without a hit: at the highest dose activity change, negative = inhibition, actives largely listed as inhibitors. actives 4.4% (n = 390,000). Lysine-specific demethylase 4A (Homo sapiens), O75164. AlphaScreen JMJD2A-Tudor / H3K4me3 peptide binding; also: % is scaled to controls: 0 for no effect and ±100 for the full control effect; nearly all actives have a fitted effect of over 50% in size
HP1b chromo inh: HTS for Inhibitors of HP1-beta Chromodomain Interactions with Methylated Histone Tails; actives 0.56% (n = 390,000); Potency, µM (highest dose often 114 µM), inactives show at the highest dose activity change, negative = inhibition, actives largely listed as inhibitors; AlphaScreen HP1-beta / biotin-H3K9me3 peptide binding; Chromobox protein homolog 1 (Homo sapiens), P83916; also: nearly all actives have a fitted effect of over 70% in size
Target sequence (P83916 whole entry, looked up): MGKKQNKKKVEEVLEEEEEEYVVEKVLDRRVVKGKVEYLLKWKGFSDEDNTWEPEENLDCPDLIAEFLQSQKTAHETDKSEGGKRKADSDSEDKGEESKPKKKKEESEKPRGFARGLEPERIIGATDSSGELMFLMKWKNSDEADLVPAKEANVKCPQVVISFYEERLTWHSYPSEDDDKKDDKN
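AlphaScreen: HP1-beta (50 nM) preformed 30 min with biotin-H3(1-18)K9me3 peptide (50 nM) in PBS pH 7.4, 0.01% Tween-20. Compound added for 30 min at RT, then streptavidin donor/nickel chelate acceptor beads (10 ug/mL) for 30 min.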
Sfp inh: qHTS Assay for Inhibitors of Bacillus subtilis Sfp phosphopantetheinyl transferase (PPTase); AID 1490, 2009; Potency, µM, without a hit: largest response in the series, negative = inhibition, most hits filed as inhibitors; actives 3.5% (n = 310,000); 4'-phosphopantetheinyl transferase ffp (Bacillus subtilis), Q9F4F7; Biochemical Sfp PPTase activity, qHTS;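 also: the enzyme is Sfp with the accession as filed and its product quenches rhodamine fluorescence; 0% = enzyme reaction without inhibitor and -100% = no enzyme wells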
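Compounds were incubated with enzyme (final 15 nM) for 15 min at room temperature before substrate addition started the reaction. Fluorescence at 525 nm excitation, 598 nm emission was recorded immediately and after 30 minutes.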
BAZ2B block: qHTS Assay for Inhibitors of BAZ2B. Bromodomain adjacent to zinc finger domain protein 2B (Homo sapiens), Q9UIF8. Potency, µM (doses to about 114 µM), inactives show top-dose activity change, negative = inhibition, usual class: inhibitors. AlphaScreen BAZ2B-H3K14Ac peptide displacement. actives 4.4% (n = 360,000); also: % is scaled to controls: 0 for no effect and ±100 for the full control effect; nearly all actives have a fitted effect of over 60% in size
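Complex of BAZ2B and biotin-H3K14Ac (50 nM apiece) forms over 30 min at RT, then faces library compounds up to 110 uM for another 30 min; AlphaScreen beads added, 20 min dark incubation, luminescence read.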
G9a inh: qHTS Assay for Inhibitors of Histone Lysine Methyltransferase G9a. Histone-lysine N-methyltransferase EHMT2 (Homo sapiens), Q96KQ7. G9a H3K9 monomethylation, AlphaScreen, 2 h. Potency, µM (titrated, usually from 102 µM), for inactives: at the top dose activity, negative = inhibition, usual class: inhibitors. actives 8.8% (n = 350,000). AID 504332, 2011; also: % is scaled to controls: 0 for no effect and ±100 for the full control effect; nearly all actives have a fitted effect of over 75% in size
Target sequence (Q96KQ7 913-1193 limits assumed): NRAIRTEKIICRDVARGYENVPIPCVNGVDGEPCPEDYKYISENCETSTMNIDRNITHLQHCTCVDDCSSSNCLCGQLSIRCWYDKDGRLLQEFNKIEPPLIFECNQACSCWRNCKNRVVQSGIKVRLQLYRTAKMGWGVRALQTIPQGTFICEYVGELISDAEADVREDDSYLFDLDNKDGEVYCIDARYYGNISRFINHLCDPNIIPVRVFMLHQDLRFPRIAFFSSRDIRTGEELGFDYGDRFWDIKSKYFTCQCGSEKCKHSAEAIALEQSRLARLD
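AlphaScreen read-out: biotin-H3K9 peptide (500 nM) methylation by 20 nM enzyme with 20 uM SAM, 2 h at room temperature after 15 min compound preincubation; anti-monomethyl H3K9 antibody plus donor/acceptor beads, 10 min dark.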
* = called active by the depositor; ? = inconclusive; . = not tested or not shown; [ ] = another dose, or the depositor's remark. Calls follow the shape of the dose curve; as a rule, active = well fitted curve in the direction sought with a large enough effect; inconclusive = small, poorly fitted or top-dose-only effect, or another doubt; inactive = no such curve, though single readings can be large; an effect the other way counts as inactive or inconclusive. Potency is read from the fitted curve at half-maximal effect.

SMILES | L3MBTL1 block | JMJD2A Tudor | HP1b chromo inh | Sfp inh | BAZ2B block | G9a inh
O=c1c2cc(N3CCOCC3)ccc2[nH]c(=S)n1Cc1ccccc1Cl | . | -1.4% | 64.4% | ? | -10.7% | 41.7%[59 µM]
CCCCn1c(N)c(N(CCC(C)C)C(=O)C2CCCN(C(=O)c3ccc(Cl)cc3)C2)c(=O)[nH]c1=O (stereo unspecified) | -3.0% | ? | 36.7% | . | 10.7% | 39.8µM*
CC(=O)c1ccc(NC(=O)OCCN2CCN(Cc3ccccc3)CCC2=O)cc1 | . | . | . | 14.6% | . | 15.3%[59 µM]
CCCOc1ccc(S(=O)(=O)Nc2ccccn2)c2ccccc12 | -5.0% | 0.0% | 23.3% | 15.0% | 0.3% | 7.8%
NC(=O)Nc1ccc(Nc2ccccc2)cc1 | -27.4% | -34.7% | -8.7% | -20.1% | ? | 56.2µM*
O=C(Nc1ccc(NC(=O)c2ccc3c(c2)OCCO3)cc1)c1ccccc1 | . | -7.5% | 32.2% | 2.9% | 5.3% | 20.5%[59 µM]
C/C(=N\Nc1nc2ccccc2[nH]1)c1cc2ccccc2o1 | -7.4% | 44.7µM* | ? | ? | ? | 44.7µM*
CCSc1ccc2cc(OC)ccc2[n+]1CC | . | ? | 28.7% | ? | 10.8% | 20µM*
Cc1cc(C)nc(SCC(=O)Oc2ccc3oc(=O)cc(C)c3c2)n1 | -0.5% | -14.4%[11.4 µM] | -15.5% | 5.5% | -10.5% | 50.1µM*
CNC(C)C#Cc1ccc2oc3cccc(OC)c3c(=O)c2c1 (stereo unspecified) | -2.3% | -15.5% | 27.2% | 14.5% | -23.2% | 44.7µM*
Nc1c(C(=O)N2CCCCC2)sc(=S)n1-c1ccccc1 | -6.0% | 50.1µM* | 14.1µM* | -84.0% | ? | ?
O=C(Nc1nnc(SCC(=O)N2CCCC2)s1)C1CC(=O)N(c2ccc(F)cc2)C1 (stereo unspecified) | . | -17.4% | 39.2% | ? | -16.8% | 20µM*
Cc1[nH]c(=O)c(C#N)cc1-c1ccc2nccn2c1 | . | . | . | -3.1% | . | 12.6µM*
Cc1ccccc1-c1ccc2ncnc(N(C)Cc3ccco3)c2c1 | . | . | . | ? | . | -37.3%[0.501 µM]
COc1ccc(CCNC(=O)CN(c2ccccc2)S(=O)(=O)N(C)C)cc1OC | . | -7.9% | 22.4% | . | -12.6% | -38.4%[59 µM]
Nc1nc(SCC(=O)Nc2ccc(OCc3ccccc3)cc2)n[nH]1 | -15.8% | -24.6% | 65.9% | 7.2% | -22.5% | -0.2%
CN(C)c1ncc2nc(-c3ccc(Cl)cc3)c(=O)n(Cc3cccs3)c2n1 | . | . | . | -5.8% | . | 21.9%[0.501 µM]
C=CCN1[C@@H](Cc2ccccc2)COCCS1(=O)=O | . | -4.2% | 20.6% | . | . | .
COc1ccc(C2=CC3=C(Br)C(=O)C(C)(OC(=O)c4cccs4)C(=O)C3=CO2)cc1 (stereo unspecified) | . | 28.2µM* | ? | -0.9% | . | .
CNc1ccc(Br)cc(C(=O)/C=C/c2cccc(Cl)c2Cl)c1=O | ? | 44.7µM* | -20.7% | 22.4µM* | ? | 28.2µM*
O=[N+]([O-])c1cc2c(c(CSc3nnnn3-c3ccc(O)cc3)c1)OCOC2 | -6.3% | -21.3% | 2.7% | -5.8% | -17.6% | -13.7%[59 µM]
COc1ccc(NC(=O)CSC2=Nc3ccccc3C3=NC(CCC(=O)NC4CCCCC4)C(=O)N23)cc1Cl (stereo unspecified) | . | -4.8% | 38.3% | . | -25.1% | 4.9%[59 µM]
COc1cccc(CCN2CCC(CNS(=O)(=O)c3cc(-c4cc(C)no4)ccc3C)CC2)c1 | . | -34.9% | -9.2%[57 µM] | 0.6% | ? | 70.8µM*
O=C(O)C1C2C=CC(C3CC23)C1C(=O)O (stereo unspecified) | 17.0%[11.4 µM] | -19.2% | 4.5% | 8.0% | 8.5% | -5.8%[59 µM]
